Data from the supplement of paper PMC8728848.
The entries come from a sample that favours the strongest signals as a whole.

Experiments:
Assay in all cases: glycan array binding signal (z-score within array); higher = stronger binding
Settings in all cases: glycan notation: IUPAC condensed, linker removed
[1] = biological target: Fuc(a1-2)Gal(b1-4)GlcNAc(b1-3)Gal(b1-4)GlcNAc(b1-2)Man(a1-3)[Fuc(a1-2)Gal(b1-4)GlcNAc(b1-3)Gal(b1-4)GlcNAc(b1-2)Man(a1-6)]Man(b1-4)GlcNAc(b1-4)GlcNAc
Method in brief: (§1)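 Negative Z-scores can be read as non-binding. The Z-score is calculated within each array and then averaged across arrays of one protein sequence at different concentrations or buffers and across linkers. Arrays, 3228 in all, were curated from the Consortium for Functional Glycomics database and kept only where the protein sequence was available.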

[2] = biological target: Fuc(a1-2)[Gal(a1-3)]Gal(b1-4)GlcNAc
Method in brief: as §1

[3] = biological target: Fuc(a1-2)[Gal(a1-3)]Gal(b1-4)GlcNAc(b1-2)Man
Method in brief: as §1

[4] = biological target: Fuc(a1-2)[Gal(a1-3)]Gal(b1-4)GlcNAc(b1-6)GalNAc
Method in brief: as §1

[5] = biological target: Fuc(a1-2)[Gal(a1-3)]Gal(b1-4)[Fuc(a1-3)]GlcNAc(b1-3)GalNAc
Method in brief: as §1

[6] = biological target: Fuc(a1-2)[GalNAc(a1-3)]Gal(b1-4)GlcNAc(b1-2)Man(a1-3)[Fuc(a1-2)[GalNAc(a1-3)]Gal(b1-4)GlcNAc(b1-2)Man(a1-6)]Man(b1-4)GlcNAc(b1-4)[Fuc(a1-6)]GlcNAc
Method in brief: as §1

[7] = biological target: Fuc(a1-3)[Gal(b1-4)]GlcNAc(b1-3)Gal(b1-4)[Fuc(a1-3)]GlcNAc(b1-3)Gal(b1-4)[Fuc(a1-3)]GlcNAc
Method in brief: as §1

[8] = biological target: Fuc(a1-3)[Gal(b1-4)]GlcNAc6S
Method in brief: as §1

[9] = biological target: Fuc(a1-3)[Gal3S(b1-4)]GlcNAc6S
Method in brief: as §1

Fuc(a1-4)GlcNAc = biological target: Fuc(a1-4)GlcNAc
Method in brief: as §1

Gal(a1-3)Gal = biological target: Gal(a1-3)Gal
Method in brief: as §1

Gal(b1-3)GalNAc = biological target: Gal(b1-3)GalNAc
Method in brief: as §1

[10] = biological target: Gal(b1-3)GlcNAc(b1-2)Man(a1-3)[Gal(b1-3)GlcNAc(b1-2)Man(a1-6)]Man(b1-4)GlcNAc(b1-4)GlcNAc
Method in brief: as §1

[11] = biological target: Gal(b1-3)GlcNAc(b1-3)Gal(b1-4)GlcNAc(b1-3)Gal(b1-4)GlcNAc(b1-2)[Gal(b1-3)GlcNAc(b1-3)Gal(b1-4)GlcNAc(b1-3)Gal(b1-4)GlcNAc(b1-6)]Man(a1-6)[Gal(b1-3)GlcNAc(b1-3)Gal(b1-4)GlcNAc(b1-3)Gal(b1-4)GlcNAc(b1-2)Man(a1-3)]Man(b1-4)GlcNAc(b1-4)[Fuc(a1-6)]GlcNAc
Method in brief: as §1

[12] = biological target: Gal(b1-3)[Fuc(a1-4)]GlcNAc(b1-2)Man
Method in brief: as §1

[13] = biological target: Gal(b1-3)[Fuc(a1-4)]GlcNAc(b1-3)Gal(b1-3)[Fuc(a1-4)]GlcNAc
Method in brief: as §1

Gal(b1-4)Gal = biological target: Gal(b1-4)Gal
Method in brief: as §1

[14] = biological target: Gal(b1-4)GlcNAc(b1-2)[Gal(b1-4)GlcNAc(b1-6)]Man(a1-6)[GlcNAc(b1-4)][Gal(b1-4)GlcNAc(b1-2)[Gal(b1-4)GlcNAc(b1-4)]Man(a1-3)]Man(b1-4)GlcNAc(b1-4)[Fuc(a1-6)]GlcNAc
Method in brief: as §1

[15] = biological target: Gal(b1-4)GlcNAc(b1-3)Gal(b1-4)GlcNAc(b1-2)[Gal(b1-4)GlcNAc(b1-3)Gal(b1-4)GlcNAc(b1-6)]Man(a1-6)[Gal(b1-4)GlcNAc(b1-3)Gal(b1-4)GlcNAc(b1-2)Man(a1-3)]Man(b1-4)GlcNAc(b1-4)GlcNAc
Method in brief: as §1

[16] = biological target: Gal(b1-4)GlcNAc(b1-3)Gal(b1-4)GlcNAc(b1-3)GalNAc
Method in brief: as §1

[17] = biological target: Gal(b1-4)GlcNAc(b1-3)Gal(b1-4)GlcNAc(b1-3)[Gal(b1-4)GlcNAc(b1-3)Gal(b1-4)GlcNAc(b1-6)]GalNAc
Method in brief: as §1

[18] = biological target: Gal(b1-4)GlcNAc(b1-3)Gal(b1-4)[Fuc(a1-3)]GlcNAc(b1-3)Gal(b1-4)[Fuc(a1-3)]GlcNAc
Method in brief: as §1

[19] = biological target: Gal(b1-4)GlcNAc(b1-3)[Gal(b1-4)GlcNAc(b1-6)]Gal(b1-4)GlcNAc
Method in brief: as §1

[20] = biological target: Gal(b1-4)GlcNAc(b1-3)[GlcNAc(b1-6)]Gal(b1-4)GlcNAc
Method in brief: as §1

Gal3S(b1-4)Glc6S = biological target: Gal3S(b1-4)Glc6S
Method in brief: as §1

[21] = biological target: GalNAc(b1-4)GlcNAc(b1-2)Man
Method in brief: as §1

GalNAc(b1-4)GlcNAc6S = biological target: GalNAc(b1-4)GlcNAc6S
Method in brief: as §1

GlcA(b1-3)GlcNAc = biological target: GlcA(b1-3)GlcNAc
Method in brief: as §1

[22] = biological target: GlcNAc(a1-3)Gal(b1-4)GlcNAc
Method in brief: as §1

[23] = biological target: GlcNAc(b1-2)[GlcNAc(b1-6)]Man(a1-6)[GlcNAc(b1-4)][GlcNAc(b1-2)Man(a1-3)]Man(b1-4)GlcNAc(b1-4)GlcNAc
Method in brief: as §1

GlcNAc(b1-3)Man = biological target: GlcNAc(b1-3)Man
Method in brief: as §1

Kdn(a2-3)Gal(b1-3)GlcNAc = biological target: Kdn(a2-3)Gal(b1-3)GlcNAc
Method in brief: as §1

[24] = biological target: Man(a1-2)Man(a1-2)Man(a1-3)Man
Method in brief: as §1

[25] = biological target: Man(a1-2)Man(a1-6)[Man(a1-3)]Man(a1-6)[Man(a1-2)Man(a1-2)Man(a1-3)]Man
Method in brief: as §1

Man(a1-3)[Man(a1-6)]Man = biological target: Man(a1-3)[Man(a1-6)]Man
Method in brief: as §1

[26] = biological target: Man(a1-3)[Man(a1-6)]Man(b1-4)GlcNAc(b1-4)GlcNAc
Method in brief: as §1

Man(b1-4)GlcNAc = biological target: Man(b1-4)GlcNAc
Method in brief: as §1

[27] = biological target: Neu5Ac(a2-3)Gal(b1-3)GalNAc6S
Method in brief: as §1

[28] = biological target: Neu5Ac(a2-3)Gal(b1-3)GlcNAc
Method in brief: as §1

Neu5Ac(a2-3)Gal(b1-4)Glc = biological target: Neu5Ac(a2-3)Gal(b1-4)Glc
Method in brief: as §1

[29] = biological target: Neu5Ac(a2-3)Gal(b1-4)GlcNAc(b1-2)Man
Method in brief: as §1

[30] = biological target: Neu5Ac(a2-3)Gal(b1-4)GlcNAc(b1-3)Gal(b1-4)GlcNAc(b1-3)[Neu5Ac(a2-3)Gal(b1-4)GlcNAc(b1-3)Gal(b1-4)GlcNAc(b1-6)]GalNAc
Method in brief: as §1

[31] = biological target: Neu5Ac(a2-3)Gal(b1-4)GlcNAc(b1-6)[Gal(b1-3)]GalNAc
Method in brief: as §1

[32] = biological target: Neu5Ac(a2-3)Gal(b1-4)[Fuc(a1-3)]GlcNAc(b1-2)Man
Method in brief: as §1

[33] = biological target: Neu5Ac(a2-3)Gal(b1-4)[Fuc(a1-3)]GlcNAc(b1-6)[Neu5Ac(a2-3)Gal(b1-3)]GalNAc
Method in brief: as §1

[34] = biological target: Neu5Ac(a2-3)GalNAc(b1-4)GlcNAc
Method in brief: as §1

[35] = biological target: Neu5Ac(a2-3)[Neu5Ac(a2-6)]GalNAc
Method in brief: as §1

[36] = biological target: Neu5Ac(a2-6)GlcNAc(b1-4)GlcNAc
Method in brief: as §1

Neu5Ac(a2-8)Neu5Ac = biological target: Neu5Ac(a2-8)Neu5Ac
Method in brief: as §1

[37] = biological target: Neu5Ac9Ac(a2-3)Gal(b1-4)GlcNAc
Method in brief: as §1

[38] = biological target: Neu5Gc(a2-8)Neu5Gc(a2-3)Gal(b1-4)GlcNAc
Method in brief: as §1

B1: Mermaid3 (Stilbonema majum) (protein)
chain: MGSSHHHHHHSSGLVPRGSHMAASGWLRSPQGTVVKLYRRSLSWSKADEFCKDVDGRLVVDRTADMHLFLIKNVLKEKKSRVWVGLRRTASHSRTWIWSDGTRQNEGDLDANLWLRDEPNDAAGEEECALFMYSPWEKAWGLNDYLCRGGCRNYQFICEKWIR
glycan array binding signal (z-score) [1]: 0.368
glycan array binding signal (z-score) [2]: -0.174
glycan array binding signal (z-score) [3]: -0.175
glycan array binding signal (z-score) [4]: -0.383
glycan array binding signal (z-score) [5]: -0.592
glycan array binding signal (z-score) [6]: 0.166
glycan array binding signal (z-score) [7]: -0.463
glycan array binding signal (z-score) [8]: 3.67
glycan array binding signal (z-score) [9]: -0.521
glycan array binding signal (z-score) (Fuc(a1-4)GlcNAc): 1.39
glycan array binding signal (z-score) (Gal(a1-3)Gal): -0.579
glycan array binding signal (z-score) (Gal(b1-3)GalNAc): 0.892
glycan array binding signal (z-score) [10]: -0.627
glycan array binding signal (z-score) [11]: 5.6
glycan array binding signal (z-score) [12]: 0.676
glycan array binding signal (z-score) [13]: -0.634
glycan array binding signal (z-score) (Gal(b1-4)Gal): 6.72
glycan array binding signal (z-score) [14]: -0.562
glycan array binding signal (z-score) [15]: 3.51
glycan array binding signal (z-score) [16]: -0.185
glycan array binding signal (z-score) [17]: -0.118
glycan array binding signal (z-score) [18]: -0.554
glycan array binding signal (z-score) [19]: -0.074
glycan array binding signal (z-score) [20]: 4.93
glycan array binding signal (z-score) (Gal3S(b1-4)Glc6S): -0.077
glycan array binding signal (z-score) [21]: -0.708
glycan array binding signal (z-score) (GalNAc(b1-4)GlcNAc6S): 3.6
glycan array binding signal (z-score) (GlcA(b1-3)GlcNAc): 1.68
glycan array binding signal (z-score) [22]: 1.05
glycan array binding signal (z-score) [23]: -0.397
glycan array binding signal (z-score) (GlcNAc(b1-3)Man): 5.11
glycan array binding signal (z-score) (Kdn(a2-3)Gal(b1-3)GlcNAc): -0.708
glycan array binding signal (z-score) [24]: -0.704
glycan array binding signal (z-score) [25]: -0.681
glycan array binding signal (z-score) (Man(a1-3)[Man(a1-6)]Man): 0.678
glycan array binding signal (z-score) [26]: -0.62
glycan array binding signal (z-score) (Man(b1-4)GlcNAc): 4.76
glycan array binding signal (z-score) [27]: -0.112
glycan array binding signal (z-score) [28]: -0.277
glycan array binding signal (z-score) (Neu5Ac(a2-3)Gal(b1-4)Glc): 0.506
glycan array binding signal (z-score) [29]: 4.26
glycan array binding signal (z-score) [30]: -0.289
glycan array binding signal (z-score) [31]: 4.77
glycan array binding signal (z-score) [32]: -0.553
glycan array binding signal (z-score) [33]: -0.153
glycan array binding signal (z-score) [34]: 0.426
glycan array binding signal (z-score) [35]: 4.44
glycan array binding signal (z-score) [36]: -0.709
glycan array binding signal (z-score) (Neu5Ac(a2-8)Neu5Ac): -0.57
glycan array binding signal (z-score) [37]: -0.2
glycan array binding signal (z-score) [38]: -0.787
